# Screens from PubChem.
# Mtb UGM inh: M. tuberculosis UGM enzyme inhibitors, primary screen, biochemical, fluorescence polarization, single point; inhibition, % at 10 µM; UDP-galactopyranose mutase (Mycobacterium tuberculosis (strain ATCC 25618 / H37Rv)), …; 0.06% of 320,000 active; purified UGM, fluorescence polarization probe displacement; in the data active = inhibition above about 10%, passing the limit was not always enough; inconclusive = no clear call, values can overlap the other calls
# GDH-TPI counter-1: GDH-TPI coupling enzyme inhibitors, primary screen, artefact control for M. tuberculosis FBA inhibitor project, biochemical, absorbance, full deck; GDH-TPI coupled enzyme counterscreen, NADH absorbance; inhibition, % at 4.8 µM; 1.2% of 360,000 active; AID 588335, 2011; in the data active = inhibition above about 30%
# FadD28 binding: inhibitors of FadD28 bisubstrate probe binding, primary screen, biochemical, fluorescence polarization, single point; Mycobacterium tuberculosis FadD28 fatty-acid-AMP ligase; inhibition, % at 12.5 µM; 0.22% of 360,000 active; AID 588549, 2011; in the data active = inhibition above about 8.5%, passing the limit was not always enough; inconclusive = no clear call, values can overlap the other calls
# FBA Mtb inh: Mtb FBA enzyme inhibitors, primary screen, biochemical, fluorescence, strain H37Rv | 2.3% of 360,000 active | Fructose-bisphosphate aldolase (Mycobacterium tuberculosis (strain ATCC 25618 / H37Rv)), … | inhibition, % at 1 µM | purified M. tuberculosis FBA, fluorescence read-out
# Target sequence (P9WQA3 whole entry, looked up): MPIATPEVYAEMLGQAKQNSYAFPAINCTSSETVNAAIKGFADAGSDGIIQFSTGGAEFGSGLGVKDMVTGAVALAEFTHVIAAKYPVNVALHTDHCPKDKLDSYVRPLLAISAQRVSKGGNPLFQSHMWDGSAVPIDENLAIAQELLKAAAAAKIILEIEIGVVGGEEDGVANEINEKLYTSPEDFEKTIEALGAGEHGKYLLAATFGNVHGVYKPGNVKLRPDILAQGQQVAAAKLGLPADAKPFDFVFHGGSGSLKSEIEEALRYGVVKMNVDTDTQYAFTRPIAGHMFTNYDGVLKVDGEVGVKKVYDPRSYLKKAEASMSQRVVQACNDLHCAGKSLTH
# Rv3671c inh: Rv3671c serine protease inhibitors, primary screen, biochemical, fluorescence polarization, M. tuberculosis H37Rv; 0.048% of 320,000 active; AID 2606, 2010; inhibition, % at 5.96 µM; P9WHR9; in the data active = inhibition above about 38%;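 also: extracellular domain of Rv3671c used as enzyme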
# Mtb bLac sens: beta-lactam sensitization of Mtb H37Rv, H37Rv | M. tuberculosis H37Rv growth with meropenem, percent inhibition | 0.27% of 330,000 active | inhibition, % at 25 µM; call rule not given here;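 also: growth measured after seven days incubation then overnight dye step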
# Rv3671c confirm: Rv3671c serine protease inhibitors, retest, confirmation, biochemical, fluorescence polarization, M. tuberculosis H37Rv; shares compounds with Rv3671c inh; inhibition, % at 5.96 µM; 40% of 140 active; in the data active = inhibition above about 38%
# DNA intercal FP: DNA intercalation detected by acridine orange polarization counter-screen. AC50, µM. acridine orange-DNA binding, fluorescence polarization. 60% of 35 active. shares compounds with Mtb UGM inh;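 active = fitted AC50 no greater than ten times the top concentration tested, cut at about 17 µM in these data; inconclusive = flat fit with 30 to 70% signal change, or an unreliable fit; inactive = AC50 beyond ten times the top concentration tested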
# Mtb FBA confirm: M. tuberculosis aldolase blockers, biochemical, fluorescence, strain H37Rv, confirmation. shares compounds with FBA Mtb inh. purified M. tuberculosis FBA, fluorescence read-out. inhibition, % at 1 µM. 78% of 5,600 active. AID 651616, 2012
# GDH-TPI counter-2: GDH-TPI coupling enzyme inhibitors, artefact control for M. tuberculosis FBA inhibitor project, biochemical, fluorescence, high throughput; shares compounds with FBA Mtb inh; GDH-TPI coupled enzyme counterscreen; inhibition, % at 1 µM; 81% of 5,600 active; in the data active = inhibition above about 10%
# Hits are given with their value; i = inactive; ? = inconclusive; nt = no result shown; + = active, no number. Hits are enriched below; roughly 3.7% of the tested compounds scored in any of these assays. Rule as the data show it, unless noted: active = inhibition above about 27%; inactive = the rest.
SMILES,Mtb UGM inh,GDH-TPI counter-1,FadD28 binding,FBA Mtb inh,Rv3671c inh,Mtb bLac sens,Rv3671c confirm,others
O=C(O)C(Oc1ccc2c3c(c(=O)oc2c1)CCC3)c1ccccc1 (stereo not drawn),i,i,i,69,i,i,nt,Mtb FBA confirm=i;GDH-TPI counter-2=i
CNc1cccc(-c2cc(OC)c(OC)c(OC)c2)n1,nt,i,i,i,nt,nt,nt,
CCN(CC)C(=O)C1=C(C)N(CCC2=CCCCC2)C(=O)C(CC(=O)NC2CCCC2)C1 (stereo not drawn),nt,i,i,i,nt,nt,nt,
CC1CCCC(C)N1C(=O)COc1ccc(C(=O)N/N=C/c2ccc(C(=O)O)cc2)cc1 (stereo not drawn),i,i,i,60,i,i,nt,Mtb FBA confirm=120;GDH-TPI counter-2=97
O=c1ccc2c(-c3ccccc3)c3ccc(O)cc3oc-2c1,41.3,i,i,i,i,i,nt,DNA intercal FP=0.547
COc1ncnc2c1ncn2CCCNC1CCN(Cc2ccccc2)CC1,nt,i,i,i,nt,nt,nt,
O=C(CCCN1C(=O)c2cccc3cccc(c23)C1=O)N1CCN(c2ccccc2)CC1,i,i,i,i,i,i,nt,DNA intercal FP=i
Cc1cn([C@H]2C[C@H](O)[C@@H](CNCc3ccc(F)c(N4CCOCC4)c3)O2)c(=O)[nH]c1=O,nt,i,i,i,nt,nt,nt,
O=c1c(CO)cc(CO)cc(CO)c1O,i,i,i,i,i,i,nt,
Cc1cccc(N2C(=O)c3cccc4c(N(C)CCO)ccc(c34)C2=O)c1,i,i,i,i,i,i,nt,DNA intercal FP=i
COCCCNC(=O)C[C@H]1C[C@H](C(=O)N2CCCCC2)[C@@]2(C)c3[nH]c4cc(-c5ccco5)ccc4c3CCN2C1=O,nt,i,i,27,nt,nt,nt,Mtb FBA confirm=68;GDH-TPI counter-2=52
CCCc1cc(=O)oc2c(C)c(OCC(=O)NCCN3CCOCC3)ccc12,i,i,i,i,i,i,nt,
COC(=O)C(=Cc1ccncc1)c1cccc2ccccc12,nt,i,i,i,nt,nt,nt,
Cc1cc(OCC(=O)Nc2cccc(S(=O)(=O)N3CCCCC3)c2)ccc1Cl,i,i,i,i,i,i,nt,
O=C(COc1ccccc1)N/N=C/c1sc(=O)n(Cc2cccc(C(=O)O)c2)c1Cl,i,i,i,i,i,i,nt,
Cn1c2ccccc2c2c(C(=O)N3CCC4(CC3)OCCO4)cn(C3CCCCC3)c(=O)c21,i,i,i,i,i,i,nt,
CCc1cc(=O)oc2cc(OCC(=O)NCCCN3CCCC3=O)ccc12,i,i,i,i,i,i,nt,
N#CC(C#N)=C1C=C2C=C(N3CCCCC3)CCC2CC1 (stereo not drawn),i,nt,nt,nt,51.1,i,i,
CCOC(=O)Cc1c[nH]c2ccc([N+](=O)[O-])cc12,nt,i,i,i,nt,nt,nt,
Cc1n[nH]c(C)c1NC(=O)CN1CCN(S(=O)(=O)c2ccc(C(F)(F)F)cc2)CC1,nt,i,i,i,nt,nt,nt,
COC(=O)N/N=C/c1ccc(-c2cc(Cl)ccc2Cl)o1,i,i,i,i,i,i,nt,
O=C(COc1ccc2c(c1)oc(=O)c1ccccc12)NCCN1CCOCC1,i,i,i,91,i,i,nt,Mtb FBA confirm=128;GDH-TPI counter-2=105
Cc1cccc(OCC(=O)Nc2ccc(N3CCN(C(=O)c4ccco4)CC3)cc2)c1,i,i,i,i,i,i,nt,
CCOC(=O)N1CCN(c2cc(NCCC(=O)O)c3c4c(onc24)-c2ccccc2C3=O)CC1,i,i,14.7,i,i,i,nt,DNA intercal FP=i
COc1ccccc1NC(=O)N1CCOCC1,i,i,i,i,i,i,nt,
SMILES,Mtb UGM inh,GDH-TPI counter-1,FadD28 binding,FBA Mtb inh,Rv3671c inh,Mtb bLac sens,Rv3671c confirm,others
COc1ccc2ccccc2c1C(O)c1nccn1C (stereo not drawn),39.2,i,i,i,i,i,nt,DNA intercal FP=i
O=C1CC(c2ccco2)CC2=C1C(c1ccccc1)n1nc(C(F)(F)F)nc1N2 (stereo not drawn),i,i,i,27.6,i,i,nt,Mtb FBA confirm=64.0;GDH-TPI counter-2=53.3
CCCc1cc(=O)oc2cc(C)cc(OC(=O)c3ccco3)c12,i,i,i,i,66,i,84,
Cc1ccc(-c2cc(C(=O)NCC3(N(C)C)CCCCC3)c3ccccc3n2)o1,nt,i,i,29.4,nt,nt,nt,Mtb FBA confirm=i;GDH-TPI counter-2=15.5
O=C(NCC1CC1)c1ccc2sc([C@@H]3O[C@H](CO)[C@H](O)[C@H](O)[C@H]3O)nc2c1,nt,i,i,i,nt,nt,nt,
CC1Cc2ccccc2N1C(=O)CSc1ncccn1 (stereo not drawn),i,i,i,i,i,i,nt,DNA intercal FP=i
COc1ccc2[nH]c(=O)c(C(=O)O)cc2c1,i,i,i,53,i,i,nt,Mtb FBA confirm=66;GDH-TPI counter-2=61
Cc1cc(C)cc(NS(=O)(=O)c2ccc3c(c2)C(C)(C)C(=O)N3C)c1,i,i,i,i,i,?,nt,DNA intercal FP=i
N#Cc1nc(Cc2cccc3ccccc23)oc1NCC1CCCO1 (stereo not drawn),i,i,i,i,i,i,nt,
O=C(Nc1ccccc1C(=O)NC1CCCCC1)c1ccco1,i,i,i,i,i,i,nt,
CC(C)Cn1c(N)c(C(=O)COC(=O)c2ccc(O)cc2)c(=O)n(C)c1=O,i,i,i,i,60,i,i,
Cc1c(NC(=O)C(C)OC(=O)c2ccc([N+](=O)[O-])cc2Cl)c(=O)n(-c2ccccc2)n1C (stereo not drawn),nt,i,i,i,nt,nt,nt,
CCc1nnc(SCc2cn3c(C)cc(C)nc3n2)n1N,i,i,i,38.8,i,i,nt,Mtb FBA confirm=44.8;GDH-TPI counter-2=53.1
O=S1(=O)CC(N2CCN(CC3CC3)CC2)CN1C1CCCCC1 (stereo not drawn),nt,nt,i,i,nt,nt,nt,
CCCCCCCCCCCCCCCC[n+]1ccc(/C=N/O)cc1,i,i,i,i,58.8,i,72.0,DNA intercal FP=i
COc1ccc2c3c(cccc13)C(=O)CC2,79.0,i,47.4,i,nt,i,nt,DNA intercal FP=i
COC(=O)c1sc2ccccc2c1N,nt,i,i,78.7,i,i,nt,Mtb FBA confirm=+;GDH-TPI counter-2=+
CCN(CC)C(=O)C1c2ccccc2Oc2ccccc21,46.7,i,i,i,73.5,i,i,
